Laboratory results taken from ChEMBL document CHEMBL1157539, “Thousands of chemical starting points for antimalarial lead identification” (Nature, 2010).
Values joined by “and” are separate entries in the source; they are usually repeats but may differ in a detail not shown here. Equal values may be shown once.

Legend:
Assay type in all cases: functional
[1] = system: Plasmodium falciparum; experiment: GSK_TCMDC: Inhibition of Plasmodium falciparum 3D7 in whole red blood cells, using parasite LDH activity as an index of growth. Test compounds present at 2uM
[2] = system: Plasmodium falciparum; experiment: GSK_TCMDC: Inhibition of Plasmodium falciparum Dd2 in whole red blood cells, using parasite LDH activity as an index of growth. Test compounds present at 2uM
[3] = system: HepG2; experiment: GSK_TCMDC: Percent inhibition of human HepG2 cell line. Test compounds present at 10uM.

| SMILES | Inhibition [1] | Inhibition [2] | Inhibition [3] |
| --- | --- | --- | --- |
| CC(Cc1ccc(Oc2ccc(Cl)cc2)cc1)NCC(O)c1cccc(Cl)c1 (stereo unspecified) | 99% | 98% | 3% |
| CN1CC[C@H](N(Cc2ccccc2F)c2ccc(C#N)c(Cl)c2)C1 | 88% | 68% | 18% |
| N#Cc1c(Cl)cccc1Oc1ccc(S(=O)(=O)N2CCC(CN3CCC(c4c[nH]c5ccccc45)CC3)CC2)cc1 | 100% | 67% | 36% |
| C=C[C@H]1CN2CC[C@@H]1C[C@H]2[C@H](O)c1cc(-c2ccc(F)cc2)nc2ccc(OC)cc12.Cl | 99% | 98% | 5% |
| O=C(Nc1ccc(Oc2ccccc2)cc1)N1CCC(CN2CCC(c3c[nH]c4ccccc34)CC2)CC1 | 100% | 59% | 53% |
| CN(CC(=O)N1CCN(S(=O)(=O)c2cccc(Cl)c2)CC1CN1CCCC1)c1ccc(Cl)c(Cl)c1 (stereo unspecified) | 89% | 32% | 32% |
| O=C(/C=C/c1ccc(Cl)c(Cl)c1)NCC1CCCC(CN2CCC(c3c[nH]c4ccccc34)CC2)C1 (stereo unspecified) | 98% | 43% | 61% |
| CC(=O)Nc1ccc(OCCN(CC(F)(F)F)c2ccc(C#N)cc2C(F)(F)F)cc1 | 81% | 83% | 0% |
| CCCc1c(C(=O)NC2CCC(CN3CCC(c4c[nH]c5ccccc45)CC3)CC2)cnn1-c1ccccc1 (stereo unspecified) | 92% | 7% | 33% |
| CC(C)CNCc1cccc(-c2cccc(CN(C(=O)NC3CCCCC3)C3CCN(Cc4ccccc4)CC3)c2)c1.O=C(O)C(F)(F)F | 97% | 87% | 32% |
| CC(=O)Nc1ccc2[nH]cc(C3CCN(CC4CCN(C(=O)/C=C/c5ccc(Cl)c(Cl)c5)CC4)CC3)c2c1 | 96% | 41% | 10% |
| CCOc1ccc(Br)cc1/C=C/C(=O)Nc1ccc2c(c1)C1CCC2N1C.O=C(O)C(F)(F)F (stereo unspecified) | 89% | 26% | 60% |
| O=C(/C=C/c1ccc(Cl)c(Cl)c1)NC1CCC(N2CCC(c3c[nH]c4ccccc34)CC2)CC1 (stereo unspecified) | 100% | 69% | 41% |
| CC(C)CNCc1ccc(-c2cccc(CN(C(=O)Nc3ccccc3)C3CCN(Cc4ccccc4)CC3)c2)cc1.O=C(O)C(F)(F)F | 100% | 95% | 48% |
| CC[C@H]1CN2CC[C@@H]1C[C@H]2[C@H](O)c1cc(N2CCC(O)(c3ccccc3)CC2)nc2ccc(OC)cc12 | 100% | 98% | 14% |
| CN(C)c1cccc(CCNCCc2c[nH]c3ccc(Cl)cc23)c1.O=C(O)C(=O)O | 94% | 75% | 19% |
| CC(C)CNCc1ccc(-c2cccc(CN(C(=O)CCC3CCCC3)C3CCN(Cc4ccccc4)CC3)c2)cc1.O=C(O)C(F)(F)F | 100% | 92% | 62% |
| O=C1NCN(c2ccc(O)cc2)C12CCN(CCCC(c1ccc(F)cc1)c1ccc(F)cc1)CC2 | 94% | 34% | 20% |
| O=C(/C=C/c1cc([N+](=O)[O-])ccc1Cl)NC1CCC(CN2CCC(c3c[nH]c4ccccc34)CC2)CC1 (stereo unspecified) | 100% | 94% | 21% |

| SMILES | Inhibition [1] | Inhibition [2] | Inhibition [3] |
| --- | --- | --- | --- |
| Cc1[nH]c2ccccc2c1C1=CCN(CCN2CCCc3c(Br)cccc3C2=O)CC1 | 95% | 90% | 10% |
| CCCCCc1cc(O)c2c(c1)OC(C)(C)CC2C1=CCN(Cc2cccnc2)CC1.Cl.O (stereo unspecified) | 97% | 97% | 15% |
| CNCCN(C)C(=O)Oc1c(Br)c(C)nc(C)c1-c1ccc(Oc2ccc(OC(F)(F)F)cc2)cc1.Cl | 98% | 98% | 19% |
| COCCNCc1ccc(-c2cccc(CN(C(=O)CCC3CCCC3)C3CCN(Cc4ccccc4)CC3)c2)cc1.O=C(O)C(F)(F)F | 91% | 86% | 50% |
| O=C(NC1CCC(CN2CCC(c3c[nH]c4ccccc34)CC2)CC1)c1[nH]c(=O)[nH]c(=O)c1F (stereo unspecified) | 99% | 59% | 5% |
| CC[C@H]1CN2CC[C@H]1C[C@H]2[C@H](O)c1cc(-c2ccc(F)cc2)nc2ccc(OC)cc12.Cl | 99% | 98% | 34% |
| CN(C)CCC(=O)c1ccccc1.Cl | 100% | 5% | 11% |
| Cc1cccc(C(=O)Nc2ccnc(N(C)C3CCN(Cc4cccc(O)c4)CC3)c2)c1.O=C(O)C(F)(F)F | 89% | 62% | 5% |
| Cc1[nH]c2cc(F)ccc2c1C1=CCN(CCCCC2(C)C(=O)Nc3c(F)cccc32)CC1 (stereo unspecified) | 96% | 89% | 15% |
| O=C(/C=C/c1ccc(Cl)c(Cl)c1)N1CCC(CN2CCC(c3c(-c4ccc(F)cc4)[nH]c4ccccc34)CC2)CC1 | 100% | 98% | 19% |
| COc1ccc(OC)c(C(O)C(C)NCc2cc(Cl)ccc2O)c1.Cl (stereo unspecified) | 97% | 99% | 11% |
| Cc1ccc(CC(C)NC[C@H](O)c2cccc(Cl)c2)cc1 (stereo partly specified) | 93% | 64% | 0% |
| Cc1[nH]c2ccccc2c1C1=CCN(CCCCC23CCCc4cccc(c42)NC3=O)CC1 (stereo unspecified) | 95% | 91% | 9% |
| CN1C(=O)OC[C@@H]1Cc1ccc2[nH]cc(C3=CCN(Cc4ccccc4)CC3)c2c1 | 86% | 66% | 4% |
| COCC(=O)N(Cc1ccccc1-c1ccc(CNCCc2ccccc2)cc1)C1CCN(Cc2ccccc2)CC1.O=C(O)C(F)(F)F | 94% | 86% | 39% |
| CCCCn1c(C)c(C(=O)OCC)c2cc(OC(C)=O)c(Br)cc21 | 98% | 79% | 0% |
| CC1(C)CCCN(C(=O)Cc2ccc3c(c2)CCCC3)C1CN1CC=CC1.Cl (stereo unspecified) | 98% | 1% | 0% |
| CCCCC1(NC(=O)[C@H](CC(C)C)Nc2ccc(C#N)c3ccccc23)CCCCC1.O=C(O)C(F)(F)F | 96% | 47% | 37% |
| Cc1cccc2[nH]cc(C3CCN(CC4CCC(NC(=O)/C=C/c5ccc(Cl)c(Cl)c5)CC4)CC3)c12.Cl (stereo unspecified) | 100% | 97% | 88% |

| SMILES | Inhibition [1] | Inhibition [2] | Inhibition [3] |
| --- | --- | --- | --- |
| CC(Cc1ccc(-c2nc3ccccc3[nH]2)cc1)NCC(O)c1cccc(C(F)(F)F)c1 (stereo unspecified) | 97% | 90% | 33% |
| CCCc1c(C(=O)NC2CCC(CN3CCC(c4c[nH]c5ccccc45)CC3)CC2)cnn1-c1ccc(Cl)cc1 (stereo unspecified) | 90% | 37% | 53% |
| Cc1ccc(C(=O)Nc2ccnc(N(C)C3CCN(Cc4cccc(O)c4)CC3)c2)cn1.O=C(O)C(F)(F)F | 90% | 1% | 0% |
| Cl.N[C@@H](CCN1CCC(c2cccc(O)c2)CC1)Cc1ccc(F)c(F)c1 | 92% | 0% | 25% |
| O=C(NC1CCC(CN2CCC(c3c[nH]c4ccccc34)CC2)CC1)c1cc(-c2cccc(Cl)c2)n(-c2ccc(Cl)cc2Cl)n1 (stereo unspecified) | 81% | 25% | 53% |
| CC[C@H]1CN2CC[C@@H]1C[C@H]2[C@H](O)c1cc(N2CCOCC2)nc2ccc(OC)cc12 | 99% | 99% | 10% |
| COc1cc(/C=C/C(=O)NC2CCC(CN3CCC(c4c[nH]c5ccccc45)CC3)CC2)ccc1O (stereo unspecified) | 98% and 99% | 45% and 44% | 11% and 19% |
| Cl.O=C(/C=C/c1ccc(Cl)c(Cl)c1)NC1C2CCC1CC(CN1CCC(c3c[nH]c4ccccc34)CC1)C2 (stereo unspecified) | 100% | 100% | 31% |
| CC[C@H]1CN2CC[C@H]1C[C@H]2[C@H](O)c1cc(/C=C/c2ccc(F)cc2)nc2ccc(OC)cc12.Cl | 99% | 99% | 55% |
| COc1cc(C=CC(=O)NC2CCC(CN3CCC(c4c[nH]c5ccccc45)CC3)CC2)cc(OC)c1 (stereo unspecified) | 100% | 90% | 38% |
| C[C@H](Cc1ccc(OCCCCCCOc2ccccc2)cc1)NC[C@@H](O)c1cc(Br)no1.Cl | 94% | 70% | 21% |
| CC(=O)C1(c2ccccc2)CCN(CCC2(c3ccc(Cl)c(Cl)c3)CN(C(=O)C3CCCC3)CCO2)CC1 (stereo unspecified) | 88% | 70% | 11% |
| O=[N+]([O-])c1ccc(Oc2c(Cl)cc(S(=O)(=O)N3CCC(CN4CCC(c5c[nH]c6ccccc56)CC4)CC3)cc2Cl)c(Cl)c1 | 100% | 83% | 43% |
| Cc1cc(O)cc2c(C3CCN(CC4CCC(NC(=O)/C=C/c5ccccc5Cl)CC4)CC3)c[nH]c12 (stereo unspecified) | 99% | 84% | 21% |
| O=C(NCCC1CCN(CCc2c[nH]c3ccccc23)CC1)Nc1ccc(Cl)c(Cl)c1 | 100% | 5% | 18% |
| CC(Cc1ccc(OCCOc2ccccc2)cc1)NCC(O)c1cccc(C(F)(F)F)c1 (stereo unspecified) | 91% | 76% | 16% |
| CNCCCN(C)C(=O)Oc1c(Br)c(C)nc(C)c1-c1ccc(Oc2ccc(OC(F)(F)F)cc2)cc1.Cl | 96% | 96% | 17% |
| O=C(NC1CCC(CN2CCC(c3c[nH]c4ccccc34)CC2)CC1)c1cc(-c2ccccc2Cl)n(-c2cccc(Cl)c2)n1 (stereo unspecified) | 95% | 24% | 58% |
| Cc1[nH]c2ccc([N+](=O)[O-])cc2c1C1=CCN(C)CC1 | 86% | 68% | 6% |
